Screens (PubChem BioAssay)
MCL1 BIM primary – MCL1-BIM-BH3 interaction inhibition (human). Q07820. GST-MCL1 / FITC-Bim-BH3 fluorescence polarization. inhibition, % at 10.9 µM. 320,000 tested, 0.68% active;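 active = inhibition above the mean inhibition of all tested compounds plus 3 SD, set per campaign, cut at about 40% in these data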;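 note: higher means more loss of mP so more displacement of Bim peptide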
Target sequence (Q07820 whole entry, looked up): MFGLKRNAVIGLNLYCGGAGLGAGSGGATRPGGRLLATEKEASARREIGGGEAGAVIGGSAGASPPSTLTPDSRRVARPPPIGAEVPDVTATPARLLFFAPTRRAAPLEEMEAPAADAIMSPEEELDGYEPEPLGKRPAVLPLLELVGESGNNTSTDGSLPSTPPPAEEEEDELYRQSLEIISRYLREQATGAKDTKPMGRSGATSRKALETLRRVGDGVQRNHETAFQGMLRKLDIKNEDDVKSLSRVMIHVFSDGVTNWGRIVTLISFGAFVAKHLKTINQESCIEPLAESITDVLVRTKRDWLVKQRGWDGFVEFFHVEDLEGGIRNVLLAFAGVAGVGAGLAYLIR
EBV gp42 inh – EBV gp42 inhibition; Fluorescence polarization binding assay, mP read-out; inhibition, % (tested at 21.74 µM); 220,000 tested, 0.42% active; AID 1085; in the data active = inhibition above about 50%
GLD-1 RNA inh – GLD-1-TGE RNA interaction inhibition (C. elegans). Q17339. purified GLD-1 + fluorescein TGE RNA, fluorescence polarization. inhibition, % at 5.96 µM. 320,000 tested, 0.44% active. AID 2280;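 active = percent inhibition above a per-plate cutoff, the plate mean of test compounds plus 3 SD, cut at about 30% in these data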
MEX-5 binding – C. elegans MEX-5 TCR-2 RNA binding activity; Q9XUB2; MEX-5/FITC-TCR2 RNA binding, fluorescence polarization; stronger effect = lower value; activity score (negative = inhibition of binding), % at 10 µM; 300,000 tested, 0.38% active;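 active = inhibition past about -25% in most replicates, and total fluorescence under double the plate's negative control median, limit read from the data; inconclusive = replicates evenly split on the limit, or fluorescence at least double controls; inactive = too little inhibition in most replicates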
BCLXL inh – blocks human Bcl-xL binding to Bim BH3 peptide | Q07817 | GST-Bcl-xL / FITC-Bim BH3 peptide fluorescence polarization | inhibition, % at 10.9 µM | 320,000 tested, 0.7% active;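 active = inhibition above the mean of all tested compounds plus 3 SD, cutoff set per campaign, cut at about 30% in these data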;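 note: inhibitors lower millipolarization by displacing the labeled peptide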
Target sequence (Q07817 whole entry, looked up): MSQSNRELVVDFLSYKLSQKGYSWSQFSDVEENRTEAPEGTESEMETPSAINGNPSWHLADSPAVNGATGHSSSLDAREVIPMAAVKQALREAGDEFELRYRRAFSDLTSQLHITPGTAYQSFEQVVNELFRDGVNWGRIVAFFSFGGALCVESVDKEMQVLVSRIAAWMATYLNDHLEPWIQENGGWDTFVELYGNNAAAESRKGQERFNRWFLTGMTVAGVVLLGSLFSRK
eLon inh – E. coli protease La inhibition. P0A9M0. purified E. coli Lon protease, fluorescence polarization. inhibition, % at 7.94 µM. 360,000 tested, 0.42% active. AID 602123; in the data active = inhibition above about 13%, passing the limit was not always enough
Bcl-xL conf – counter-screen for MCL1 inhibitors: confirmation of human Bcl-xL inhibitors; shares compounds with MCL1 BIM primary; GST-Bcl-xL / FITC-Bim BH3 peptide FP binding; inhibition, % at 10.9 µM; 1,700 tested, 54% active;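 active = inhibition above a cutoff equal to the mean inhibition of all tested compounds plus 3 SD, cut at about 30% in these data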
MCL1 BIM confirm – MCL1-BIM-BH3 interaction inhibition, confirmation | shares compounds with MCL1 BIM primary | GST-MCL1 / FITC-Bim-BH3 fluorescence polarization | inhibition, % at 10.9 µM | 1,700 tested, 61% active;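 active = inhibition above the average of all tested compounds plus 3 SD, cut at about 40% in these data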
Large screens that a line does not name were inactive (follow-up assays come after a bar, where shown). Compounds with a hit are over-represented: about 1.5% of the library has one in this group of screens.

CCCS(=O)(=O)c1cn2cccc(N)c2c1S(=O)(=O)CCC	MCL1 BIM primary 101.9, GLD-1 RNA inh 85.9, BCLXL inh 98.3 | Bcl-xL conf inactive | MCL1 BIM confirm inactive
Cc1nc2nc(-c3cccs3)cn2nc1C	MCL1 BIM primary 113, EBV gp42 inh 68, GLD-1 RNA inh 72, BCLXL inh 106 | Bcl-xL conf 100 | MCL1 BIM confirm 127
N#C/C(=C\c1cccc([N+](=O)[O-])c1)C(=O)NCC1CCCO1 (stereo not drawn)	MCL1 BIM primary 50, BCLXL inh 61 | Bcl-xL conf inactive | MCL1 BIM confirm inactive
Cc1ccc(N2C3=C(C(=O)CC(C)(C)C3)C(c3cn(C)nc3C)C3=C2CC(C)(C)CC3=O)cc1	MCL1 BIM primary 103.8, GLD-1 RNA inh 87.8, BCLXL inh 92.8, eLon inh 80.0 (no result: EBV gp42 inh) | Bcl-xL conf 116.1 | MCL1 BIM confirm 157.7
COc1ccc(C(=O)c2sc3nc(-c4ccc(OC)cc4)ccc3c2N)cc1	none
CN1CCc2cccc3c2C1Cc1ccc(O)c(O)c1-3 (stereo not drawn)	MCL1 BIM primary 49, MEX-5 binding -83, BCLXL inh 33 (no result: EBV gp42 inh) | Bcl-xL conf 46 | MCL1 BIM confirm 70
CNC(=O)c1cc(C(=O)c2ccc(C(F)(F)F)cc2F)c[nH]1	MCL1 BIM primary 66 | Bcl-xL conf inactive | MCL1 BIM confirm inactive
Cc1ccc(-c2csc3ncn(CC#N)c(=O)c23)cc1C	MCL1 BIM primary 59 (no result: EBV gp42 inh) | Bcl-xL conf inactive | MCL1 BIM confirm 41
CN(C)c1ccc(/C=N/N(CCO)C2=NS(=O)(=O)c3ccccc32)cc1	MCL1 BIM primary 140, GLD-1 RNA inh 36, BCLXL inh active (no result: EBV gp42 inh) | Bcl-xL conf active | MCL1 BIM confirm active
O=C(O)c1ccc(-n2c(/C=C/c3cccc([N+](=O)[O-])c3)nc3ccccc3c2=O)cc1	none (no result: EBV gp42 inh)
Nc1c(/C=C2/C=CC(=O)C(O)=C2)c(=O)nc2sc(CC(=O)N3CCOCC3)nn12	none (no result: MCL1 BIM primary, EBV gp42 inh, GLD-1 RNA inh, MEX-5 binding, BCLXL inh)
CC(/C=C1\SC(=S)N(NC(=O)c2ccc(C)cc2)C1=O)=C\c1ccccc1	none
O=C(COC(=O)c1nc(Cl)ccc1Cl)NCc1cccs1	none (no result: EBV gp42 inh)
Cc1nc2ccccc2c(=O)n1/N=C/c1ccc(O)c(O)c1O	MCL1 BIM primary 69, MEX-5 binding -52 (no result: EBV gp42 inh) | Bcl-xL conf inactive | MCL1 BIM confirm 67
COc1ccc(-c2nnc(NC(=O)c3ccc(S(=O)(=O)N(C)CC4CCCO4)cc3)o2)c(OC)c1 (stereo not drawn)	none (no result: EBV gp42 inh)
COc1ccc(C(=O)NCCn2ccc3ccccc32)cc1OC	none
Cc1cc(C(=O)O)ccc1-c1ccc(/C=C2\SC(=O)N(CC(=O)Nc3ccc4c(c3)OCO4)C2=O)o1	none (no result: MCL1 BIM primary, EBV gp42 inh, GLD-1 RNA inh, MEX-5 binding, BCLXL inh)
Cc1c(N2C(=O)c3ccc4c5c(ccc(c35)C2=O)CC4)c(=O)n(-c2ccccc2)n1C	MCL1 BIM primary 52.3, EBV gp42 inh 79.2 | Bcl-xL conf 33.0 | MCL1 BIM confirm 77.8
Oc1c(Br)cc(Br)cc1/C=N/Nc1ccc(Cl)nn1	none (no result: EBV gp42 inh)
COc1ccc(S(=O)(=O)Nc2cc(SCC(=O)O)c(O)c3ccccc23)cc1	MEX-5 binding -53 (no result: MCL1 BIM primary, EBV gp42 inh) | Bcl-xL conf inactive
O=C(Cn1cnc2sc(-c3ccccc3)cc2c1=O)NCc1ccccc1	none
CCC(COC)NCc1cn(-c2ccc(OC)cc2)nc1-c1cccc(F)c1 (stereo not drawn)	none
Nc1c(Cl)cc(-c2cn(CCC(=O)O)c(-c3ccc(Cl)nc3)n2)cc1Cl	none (no result: EBV gp42 inh, MEX-5 binding)
Cc1cc(C)c(NC(=O)COC(=O)Cc2cccs2)c(C)c1	none (no result: EBV gp42 inh)
CN(C)c1ccc(O)c2c1CC1CC3[C@@H](N(C)C)C(=O)C(C(N)=O)=C(O)[C@]3(O)C(=O)C1=C2O (stereo partly drawn)	MCL1 BIM primary 61 | Bcl-xL conf inactive | MCL1 BIM confirm 67
Cc1ccc(/C=C2/NC(=O)N(Cc3ccc(Br)cc3)C2=O)o1	MCL1 BIM primary 46 | Bcl-xL conf inactive | MCL1 BIM confirm inactive
CN1OC[C@@H]2C(=O)N3CCc4c([nH]c5ccccc45)[C@@H]3C[C@@H]21	none (no result: MCL1 BIM primary, EBV gp42 inh, GLD-1 RNA inh, MEX-5 binding, BCLXL inh)
CCCCCCc1ccc(N2C[C@H](CCCCC)[C@@H](CC(=O)NCc3ccccc3)C2=O)cc1	none (no result: EBV gp42 inh)
O=C(O)CN1C(=O)/C(=C\c2cc(Br)ccc2OCc2ccc(Cl)cc2)SC1=S	none (no result: MCL1 BIM primary, EBV gp42 inh, GLD-1 RNA inh, BCLXL inh)
COc1ccc(CC(=O)Nc2cccc(C(=O)Nc3cccc(C)c3)c2)cc1	MCL1 BIM primary 118 (no result: eLon inh) | Bcl-xL conf inactive | MCL1 BIM confirm inactive
CCOc1ccccc1N1CN(C2CCCCC2)CNC1=S	MCL1 BIM primary 52 (no result: MEX-5 binding) | Bcl-xL conf inactive | MCL1 BIM confirm inactive
CC(/C=C1\SC(=S)N(c2ccc(C(=O)O)cc2)C1=O)=C\c1ccccc1	MCL1 BIM primary 48.3 | Bcl-xL conf inactive | MCL1 BIM confirm inactive
CCN(CC)c1ccc2cc(NC(=O)CCC(=O)O)c(=O)oc2c1	MCL1 BIM primary 113, EBV gp42 inh 74, GLD-1 RNA inh 75, MEX-5 binding -68, BCLXL inh 103 | Bcl-xL conf 106 | MCL1 BIM confirm 118
CC1=C(C#N)C(=O)NC(=O)/C1=C\c1ccc(-c2ccc(C)cc2[N+](=O)[O-])o1	none (no result: MCL1 BIM primary, GLD-1 RNA inh, BCLXL inh)
C[C@@H]1O[C@@H](Oc2c(-c3ccc(O)c(O)c3)oc3cc(O)cc(O)c3c2=O)[C@H](O)[C@H](O)[C@H]1O	none (no result: MCL1 BIM primary, EBV gp42 inh, MEX-5 binding, BCLXL inh)
Cc1oc(-c2cccs2)nc1CN1CCN(C(C)C)C(CCO)C1 (stereo not drawn)	MCL1 BIM primary 49 | Bcl-xL conf inactive | MCL1 BIM confirm inactive
O=S(=O)(O)c1cccc2c(N=Nc3ccc(O)c4ncccc34)cccc12	MCL1 BIM primary 72, MEX-5 binding -92 (no result: EBV gp42 inh) | Bcl-xL conf 34 | MCL1 BIM confirm 82
COC1CCCN(Cc2c(C(=O)N3CCN(C4CCCCC4)CC3)nc3ccccn23)C1 (stereo not drawn)	MCL1 BIM primary 70, GLD-1 RNA inh 35, BCLXL inh 61 (no result: EBV gp42 inh) | Bcl-xL conf 40 | MCL1 BIM confirm 42
O=c1[nH]nc(N2CCOCC2)c(=O)[nH]1	none
O=C(O)c1ccc2c(c1)C(=O)/C(=C\c1ccco1)C2=O	MCL1 BIM primary 64, MEX-5 binding inconclusive, BCLXL inh 41 | Bcl-xL conf inactive | MCL1 BIM confirm inactive
